A short description of assay [1]: NCI Yeast Anticancer Drug Screen. Data for the rad50 strain (AID 155).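 Also: 0% = growth of vehicle-only cultures of the same strain.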 The note with it: S. cerevisiae rad50 strain growth inhibition, stronger effect = higher value. The method, boiled down:
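Yeast carrying a defined DNA repair defect were exposed to test compounds, and growth was compared with vehicle-treated controls to give percent inhibition.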

Assay [2] is described as follows: NCI Yeast Anticancer Drug Screen. Data for the mec2-1 strain (AID 157). The note with it: S. cerevisiae mec2-1 strain, stronger effect = higher value. The method, boiled down:
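Each compound was tested on mec2-1 yeast, a strain altered in DNA damage repair or cell cycle control. Growth inhibition is reported relative to vehicle.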

The nature of assay [3]: NCI Yeast Anticancer Drug Screen. Data for the sgs1 mgt1 strain (AID 161).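 Also: 0% = growth of cultures given vehicle only.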 The note with it: S. cerevisiae sgs1 mgt1 strain, stronger effect = higher value. In a few lines: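 Inhibition of yeast growth, normalised to vehicle-treated controls, is reported for a strain bearing genetic alterations in DNA damage repair.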
A short description of assay [4]: NCI Yeast Anticancer Drug Screen. Data for the cln2 rad14 strain (AID 165).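 Also: 0% = growth equal to vehicle treated cultures.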 The conditions noted are these: S. cerevisiae cln2 rad14 strain, stronger effect = higher value. In a few lines: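 Test compounds were added to cln2 rad14 yeast cultures; inhibition of growth was then determined by comparison with vehicle treatment.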
Assay [5] in a line: NCI Yeast Anticancer Drug Screen. Data for the bub3 strain (AID 167). The note with it: S. cerevisiae bub3 mutant strain, stronger effect = higher value. In a few lines: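 Compounds were applied to a genetically altered yeast strain carrying a cell-cycle control defect. Growth inhibition was scored against vehicle-treated controls.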
The nature of assay [6]: NCI Yeast Anticancer Drug Screen. Data for the mlh1 rad18 strain (AID 175). The note with it: S. cerevisiae mlh1 rad18 strain growth inhibition, stronger effect = higher value. In a few lines: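 Inhibition values reflect reduced growth of mutant yeast versus vehicle-treated controls following compound exposure; the mutations affect DNA damage repair.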
Setting [7] is: at 5.0 µM (retest, dose inferred, filed as 0.5).
Setting [8] is: at 50.0 µM (retest, dose inferred, filed as 5.0).

This is part of a sample that, as a whole, favours compounds with a hit. Of some 79,000 tested, about 15% had one in any assay. Unmarked numbers belong to inactive results. Activity calls are given as the source filed them. Rule as the data show it: active = growth inhibition above about 70%; inactive = the rest.

As to `CCN(CC)CC(O)CNc1cc(C)nc(/N=C(\N)Nc2ccc(Cl)c(Cl)c2)n1` (configuration not stated), the growth inhibition in assay [1] (setting [7]) is 0%; in assay [1] (setting [8]), 64%; in assay [1] (at 50.0 µM), 88.8% (active); in assay [2] (setting [7]), -21%; in assay [2] (setting [8]), 34%; in assay [2] (at 50.0 µM), 57.3%. The growth inhibition in assay [3] (setting [7]) was -11%; in assay [3] (setting [8]) it was 54%; in assay [3] (at 50.0 µM), 87% (active); in assay [4] (setting [7]), -3%; in assay [4] (setting [8]), 19%; in assay [4] (at 50.0 µM), 31.7%. Moreover, the growth inhibition in assay [5] (setting [7]) is -2%; in assay [5] (setting [8]), 30%; in assay [5] (at 50.0 µM), 34.2%; in assay [6] (setting [7]), 12%; in assay [6] (setting [8]), 86% (active); in assay [6] (at 50.0 µM), 81.2% (active).

For the compound `N=C(N)SCc1cc(Cl)cc(Cl)c1O`, the growth inhibition in assay [1] (setting [7]) is 8%; in assay [1] (setting [8]), 20%; in assay [1] (at 50.0 µM), 55.2%; in assay [2] (setting [7]), 4%; in assay [2] (setting [8]), -6%; in assay [2] (at 50.0 µM), -1.85%. For the same compound, the growth inhibition in assay [3] (setting [7]) is 1%; in assay [3] (setting [8]) it was 1%; in assay [3] (at 50.0 µM), 16%; in assay [4] (setting [7]), -18%; in assay [4] (setting [8]), -72%; in assay [4] (at 50.0 µM), -2%. The growth inhibition in assay [5] (setting [7]) is -14%; in assay [5] (setting [8]), -19%; in assay [5] (at 50.0 µM) it was -9.35%; in assay [6] (setting [7]), -5%; in assay [6] (setting [8]), 42%; in assay [6] (at 50.0 µM), 80.2% (active).

Take `C/C=C/c1cc2c(cc1O)CC[C@@H]1[C@@H]2CC[C@]2(C)[C@@H](O)CC[C@@H]12`: the growth inhibition in assay [1] (setting [7]) is 25%; in assay [1] (setting [8]) it was 97% (active); in assay [1] (at 50.0 µM) it was 89% (active); in assay [2] (setting [7]), 12%; in assay [2] (setting [8]) it was 98% (active); in assay [2] (at 50.0 µM) it was 92% (active). Further, the growth inhibition in assay [3] (setting [7]) was 11%; in assay [3] (setting [8]) it was 97% (active); in assay [3] (at 50.0 µM) it was 90.7% (active); in assay [4] (setting [7]) it was 6%; in assay [4] (setting [8]), 97% (active); in assay [4] (at 50.0 µM), 92.7% (active). Also, the growth inhibition in assay [5] (setting [7]) was 22%; in assay [5] (setting [8]), 99% (active); in assay [5] (at 50.0 µM), 91.3% (active); in assay [6] (setting [7]), 24%; in assay [6] (setting [8]), 97% (active); in assay [6] (at 50.0 µM), 86.7% (active).

Consider `[O-]/[N+](O)=C\c1ccccn1`, for which the growth inhibition in assay [1] (setting [7]) is -2%; in assay [1] (setting [8]), -13%; in assay [1] (at 50.0 µM), 5.75%; in assay [2] (setting [7]), 2%; in assay [2] (setting [8]) it was -8%; in assay [2] (at 50.0 µM), 6.55%. Further, the growth inhibition is -5% in assay [3] (setting [7]); -9% in assay [3] (setting [8]); -0.75% in assay [3] (at 50.0 µM); -2% in assay [4] (setting [7]); -10% in assay [4] (setting [8]); -57.6% in assay [4] (at 50.0 µM). In addition, the growth inhibition in assay [5] (setting [7]) is 1%; in assay [5] (setting [8]), 0%; in assay [5] (at 50.0 µM) it was -8.4%; in assay [6] (setting [7]), 0%; in assay [6] (setting [8]), -10%; in assay [6] (at 50.0 µM) it was 37.1%.

With `Oc1cccnc1CN1CCCCC1`, the growth inhibition in assay [1] (setting [7]) is -5%; in assay [1] (setting [8]), 19%; in assay [1] (at 50.0 µM) it was -11.7%; in assay [2] (setting [7]), 6%; in assay [2] (setting [8]), 22%; in assay [2] (at 50.0 µM), -3.1%. The growth inhibition in assay [3] (setting [7]) was 7%; in assay [3] (setting [8]), 8%; in assay [3] (at 50.0 µM) it was -28.5%; in assay [4] (setting [7]) it was 14%; in assay [4] (setting [8]), 14%; in assay [4] (at 50.0 µM) it was 85.7% (active). The growth inhibition in assay [5] (setting [7]) is -21%; in assay [5] (setting [8]) it was 7%; in assay [5] (at 50.0 µM) it was -10.8%; in assay [6] (setting [7]), 19%; in assay [6] (setting [8]), 46%; in assay [6] (at 50.0 µM), -21.1%.

With `CCCCc1ccc2nc(C)cc(N=[N+]=[N-])c2c1`, the growth inhibition in assay [1] (setting [7]) is 2%; in assay [1] (setting [8]) it was 98% (active); in assay [1] (at 50.0 µM), 89.7% (active); in assay [2] (setting [7]), -14%; in assay [2] (setting [8]) it was 90% (active); in assay [2] (at 50.0 µM) it was 99% (active). Also, the growth inhibition in assay [3] (setting [7]) was -6%; in assay [3] (setting [8]) it was 96% (active); in assay [3] (at 50.0 µM) it was 94.8% (active); in assay [4] (setting [7]), -14%; in assay [4] (setting [8]) it was 48%; in assay [4] (at 50.0 µM) it was 94.7% (active). Also, the growth inhibition in assay [5] (setting [7]) is -9%; in assay [5] (setting [8]) it was 92% (active); in assay [5] (at 50.0 µM), 97.2% (active); in assay [6] (setting [7]), -2%; in assay [6] (setting [8]), 98% (active); in assay [6] (at 50.0 µM) it was 96.3% (active).

For the compound `Clc1ccc2c(NC3CCC(N4CCCCC4)CC3)ccnc2c1` (configuration not stated), the growth inhibition in assay [1] (setting [7]) was 99% (active); in assay [1] (setting [8]), 97% (active); in assay [1] (at 50.0 µM) it was -13.2%; in assay [2] (setting [7]), 90% (active); in assay [2] (setting [8]), 97% (active); in assay [2] (at 50.0 µM), -25.6%. Besides, the growth inhibition in assay [3] (setting [7]) was 93% (active); in assay [3] (setting [8]) it was 98% (active); in assay [3] (at 50.0 µM), -24.1%; in assay [4] (setting [7]) it was 76% (active); in assay [4] (setting [8]), 97% (active); in assay [4] (at 50.0 µM), 27.1%. Moreover, the growth inhibition in assay [5] (setting [7]) is 94% (active); in assay [5] (setting [8]), 97% (active); in assay [5] (at 50.0 µM), -79.4%; in assay [6] (setting [7]) it was 98% (active); in assay [6] (setting [8]), 97% (active); in assay [6] (at 50.0 µM), -16%.

Take `Clc1ccnc2c1ccc1c(Cl)ccnc12`: the growth inhibition is 8% in assay [1] (setting [7]); 53% in assay [1] (setting [8]); 43.6% in assay [1] (at 50.0 µM); -17% in assay [2] (setting [7]); 2% in assay [2] (setting [8]); 26.4% in assay [2] (at 50.0 µM). Further, the growth inhibition is 1% in assay [3] (setting [7]); 12% in assay [3] (setting [8]); 20.7% in assay [3] (at 50.0 µM); 5% in assay [4] (setting [7]); -10% in assay [4] (setting [8]); 13.9% in assay [4] (at 50.0 µM). Also, the growth inhibition in assay [5] (setting [7]) is -74%; in assay [5] (setting [8]) it was 10%; in assay [5] (at 50.0 µM) it was 40.6%; in assay [6] (setting [7]), 3%; in assay [6] (setting [8]), 15%; in assay [6] (at 50.0 µM) it was 45.9%.

With `c1ccc(-c2c3ccccc3cc3ccc4ccccc4c23)nc1`, the growth inhibition in assay [1] (setting [7]) was 8%; in assay [1] (setting [8]) it was 48%; in assay [1] (at 50.0 µM) it was 78.7% (active); in assay [2] (setting [7]), -6%; in assay [2] (setting [8]), 40%; in assay [2] (at 50.0 µM), 52.9%. For the same compound, the growth inhibition in assay [3] (setting [7]) is 0%; in assay [3] (setting [8]) it was -42%; in assay [3] (at 50.0 µM), 62.3%; in assay [4] (setting [7]), 10%; in assay [4] (setting [8]), 45%; in assay [4] (at 50.0 µM) it was 49.5%. The growth inhibition in assay [5] (setting [7]) was 3%; in assay [5] (setting [8]), 71% (active); in assay [5] (at 50.0 µM), 71% (active); in assay [6] (setting [7]), -8%; in assay [6] (setting [8]) it was 43%; in assay [6] (at 50.0 µM), 81.2% (active).
